# Measurements published in PubChem BioAssay AID652062 (Broad Institute, 2013).
# In all, about 1,400 compounds went through this assay and about 1,100 (79%) were called active.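 How the source made its calls: active means fitted half-maximal concentration of a falling signal no higher than twice the top valid dose in every test run; inconclusive means runs disagree, or flat partial inhibition, or poor fit; inactive means every run inactive: flat, wrong direction, or potency beyond limit.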 The set was probably picked from earlier hits. The list is a sample of the results. Measured potencies and affinities stand elsewhere.
# Assay: inhibitors of clade B AD8 Env fusion, dose response, cell-based, cherry-pick (AID 652062)
# Conditions: HeLa-AD8 Env / CEM-CCR5 cell fusion, luciferase; at 35 µM (top of the series) unless noted
row,SMILES,"activity change, negative = inhibition"
1,COc1ccccc1S(=O)(=O)N[C@H]1CC[C@H](CC(=O)N2CCN(C)CC2)O[C@H]1CO,-27.9%
2,COc1ccc(-c2cn(CC[C@H]3CC[C@H](NS(=O)(=O)c4ccccc4C)[C@H](CO)O3)nn2)cc1,2.4%
3,COc1ccc(S(=O)(=O)N[C@@H]2CC[C@@H](CC(=O)NCCc3ccncc3)O[C@@H]2CO)cc1,-13%
4,CNC[C@H]1Oc2c(NC(=O)Nc3ccc4c(c3)OCO4)cccc2C(=O)N([C@H](C)CO)C[C@@H]1C,65.2%
5,COC(=O)[C@H](Cc1ccccc1)NC(=O)Cn1cnc(C(=O)Nc2ccc(C)c(C)c2)n1,23.2%
6,CCOc1ccccc1C(=O)NCC(=O)NNC(=O)CN(C)S(=O)(=O)c1ccc(Cl)cc1,-52.6%
7,Nc1c(S(=O)(=O)c2ccccc2)cnc2c(-c3ccc(F)cc3)cnn12,63.4% [at 16 µM]
8,COc1ccc(OC)c(-c2cc(C(=O)Nc3c(C)nn(Cc4ccc(Cl)cc4)c3C)no2)c1,-43.8%
9,Cc1ccc2c(c1)c1c3n2CCN(CCC#N)C3CCC1 (stereo not given),81.2%
10,N#C[C@@H]1[C@H](c2ccc(-c3ccccc3F)cc2)[C@@H](CO)N1C(=O)c1ccccn1,-32.3%
11,N#C[C@H]1[C@@H](c2ccccc2/C=C/c2ccccc2)[C@@H](CO)N1S(=O)(=O)c1cccc(F)c1,108%
12,CCC(=O)N(C)C(c1ccccc1Cl)c1nnnn1-c1c(C)cccc1C (stereo not given),49.6%
13,Cc1ccc(S(=O)(=O)N(C)C)cc1NC(=O)C(C)N(C)CCOc1ccc(Cl)cc1 (stereo not given),-21.5% [at 8 µM]
14,COc1ccc(NC(=O)CN2CCC(C(N)=O)(N3CCCCC3)CC2)cc1,-10%
15,COCC(=O)N(C)C[C@H]1Oc2ncc(Br)cc2C(=O)N([C@H](C)CO)C[C@H]1C,50.8%
16,O=C(c1ccccc1)N1CCN(c2ncnc3sc4c(c23)CCC4)CC1,-54.4%
17,COCCCNC(=O)c1sc2ncnc(N3CCc4ccccc4C3)c2c1C,60.7%
18,Cc1ccc(C2Oc3ccccc3C3=C2C(c2cccs2)n2ncnc2N3)cc1 (stereo not given),12.9%
19,CC(NNC(=S)N1CCCCCC1)c1ccc2ccccc2n1 (stereo not given),-26.1%
20,CN1CC(c2ccccc2)C2(SC(=S)N(Cc3ccco3)C2=O)C12C(=O)Nc1ccccc12 (stereo not given),-103%
21,CNC[C@H]1Oc2c(NC(=O)Nc3cccc4ccccc34)cccc2C(=O)N([C@H](C)CO)C[C@H]1C,104%
22,C[C@H]1CN([C@@H](C)CO)C(=O)c2cccc(NC(=O)c3ccncc3)c2O[C@@H]1CN(C)C(=O)Nc1cccc2ccccc12,63.7%
23,O=C(NCc1cccc(F)c1)[C@@H]1[C@@H](CO)[C@@H]2Cn3c(ccc(-c4cccnc4)c3=O)[C@H]1N2CC1CC1,1.91%
24,NC(=S)c1ccc(OCCCc2ccccc2)cc1,30.2%
25,O=C(C[C@@H]1C=C[C@@H](NC(=O)c2ccccc2)[C@H](CO)O1)NCc1ccc(Oc2ccccc2)cc1,-28.3%
26,C[C@H]1CN([C@@H](C)CO)C(=O)c2cccc(NS(=O)(=O)c3ccc(Cl)cc3)c2O[C@@H]1CN(C)Cc1ccc(C(F)(F)F)cc1,9.5%
27,C[C@@H]1CN([C@H](C)CO)C(=O)c2cccc(NS(=O)(=O)c3ccc(Cl)cc3)c2O[C@@H]1CN(C)Cc1ccc(Cl)c(Cl)c1,-25.6%

row,SMILES,"activity change, negative = inhibition"
1,CN(C)CC(=O)Nc1ccc2c(c1)[C@H]1C[C@@H](CC(=O)NCCc3ccccc3)O[C@H](CO)[C@H]1O2,14.9% [at 30 µM]
2,COc1cccc(S(=O)(=O)N[C@H]2CC[C@H](CC(=O)NCc3ccncc3)O[C@@H]2CO)c1,30.8%
3,Cc1ccc2c(c1)C(=C(C#N)C#N)CCN2,85.1%
4,C[C@H]1CN([C@@H](C)CO)S(=O)(=O)c2ccc(-c3ccc(F)cc3)cc2O[C@H]1CN(C)Cc1cccc(F)c1,-95%
5,C[C@H]1CN([C@@H](C)CO)S(=O)(=O)c2ccc(-c3cccc(C#N)c3)cc2O[C@H]1CN(C)Cc1cccc(F)c1,4.15%
6,C[C@@H]1CN([C@H](C)CO)S(=O)(=O)c2ccc(-c3ccccc3)cc2O[C@@H]1CN(C)Cc1ccccc1,-17.9%
7,COc1cc(-c2cc(OC)c(O)c(OC)c2)cc(OC)c1O,27.9%
8,CCc1nc(N2CCCCC2)c2oc3ccccc3c2n1,16.4%
9,CCc1nc(N2CCCCC2C)c2oc3ccccc3c2n1 (stereo not given),131%
10,C=CCN1C(=S)CC(c2ccccc2)=Nc2ccccc21,1.53%
11,C[C@H](CO)N1C[C@H](C)[C@@H](CN(C)Cc2ccncc2)Oc2cc(C3=CCCCC3)ccc2S1(=O)=O,57.2% [at 15 µM]
12,C[C@@H]1CN([C@@H](C)CO)S(=O)(=O)c2ccc(C3=CCCC3)cc2O[C@@H]1CN(C)C(=O)C1CCOCC1,50.5%
13,COc1ccc(Nc2ncc(C(=O)N3CCN(c4ccc(F)cc4)CC3)c3ccccc23)cc1,0.701%
14,COc1ccc2[nH]c3c(N4CCC(O)(c5cccc(C(F)(F)F)c5)CC4)ncnc3c2c1,-33.8%
15,C[C@@H]1CN([C@@H](C)CO)C(=O)c2cccc(NS(=O)(=O)c3ccc(F)cc3)c2O[C@@H]1CN(C)Cc1ccc(C(F)(F)F)cc1,-35.8%
16,Cc1noc(C)c1S(=O)(=O)Nc1cccc2c1O[C@H](CN(C)Cc1ccc(C(F)(F)F)cc1)[C@H](C)CN([C@H](C)CO)C2=O,36.8%
17,C[C@@H]1CN([C@H](C)CO)C(=O)c2cccc(NS(=O)(=O)c3ccc(F)cc3)c2O[C@@H]1CN(C)Cc1ccc(C(F)(F)F)cc1,-28.7%
18,COc1ccc(CCNC(=O)COC(=O)c2cccn2C)cc1,-11.1%
19,O=S(=O)(NCC[C@@H]1CC[C@@H](NS(=O)(=O)c2ccccc2Cl)[C@H](CO)O1)c1ccc(Cl)cc1,68.7%
20,O=S(=O)(NCC[C@H]1CC[C@H](NS(=O)(=O)c2ccccc2Cl)[C@H](CO)O1)c1ccc(Cl)cc1,67.6% [at 30 µM]
21,Cc1ccc2c(C)nc(Nc3nc(CSc4nnnn4-c4ccccc4)cc(=O)[nH]3)nc2c1,-21.8%
22,C=CCOc1c(Br)cc(CNc2ccc(NC(=O)C(C)C)c(OC)c2)cc1OC,129%
23,CC(NC(=O)c1ccccc1NC(=O)CN1CCc2ccccc2C1)c1ccccc1 (stereo not given),-3.06%
24,Cc1ccc(NC(=O)c2ccc(OCC3CCCO3)cc2)cc1Cl (stereo not given),-7.89%
25,O=C1c2cccnc2C(Nc2ccc(S(=O)(=O)N3CCCCCC3)cc2)N1Cc1ccccc1 (stereo not given),-20.4%
26,O=C1c2cccnc2C(Nc2ccc(S(=O)(=O)N3CCCCC3)cc2)N1Cc1ccccc1 (stereo not given),6.27%
27,CCCc1cc(C(=O)NCc2ccc(OC)cc2)no1,14.3%

row,SMILES,"activity change, negative = inhibition"
1,Cc1noc(C)c1S(=O)(=O)N(C)C[C@H]1Oc2ccc(NC(=O)Nc3ccccc3)cc2CC(=O)N([C@H](C)CO)C[C@H]1C,14.5%
2,CCNC(=O)C[C@@H]1CC[C@@H]2[C@H](COC[C@@H](O)CN2C(=O)c2ccccn2)O1,66.2%
3,CC(C)NC(=O)N(C)C[C@@H]1Oc2ccc(NC(=O)C3CC3)cc2CC(=O)N([C@H](C)CO)C[C@H]1C,-3.87%
4,CC(C)NC(=O)N(C)C[C@@H]1Oc2ccc(NC(=O)C3CC3)cc2CC(=O)N([C@@H](C)CO)C[C@@H]1C,-3.66%
5,Nc1ncn([C@H]2C[C@H](O)[C@@H](CO)O2)c(=O)n1,8.34%
6,C[C@@H]1CN([C@@H](C)CO)S(=O)(=O)c2ccc(-c3ccccc3)cc2O[C@H]1CN(C)S(C)(=O)=O,54.4%
7,Nc1nc2c(ncn2[C@@H]2O[C@H](C(=O)NCC(c3ccccc3)c3ccccc3)[C@@H](O)[C@H]2O)c(=O)[nH]1,19.5%
8,C[C@@H]1CN([C@H](C)CO)C(=O)c2cccc(NS(=O)(=O)c3cn(C)cn3)c2O[C@H]1CN(C)C(=O)Nc1ccc(F)cc1,0.184%
9,O=C(CC1C(=O)NCCN1Cc1cccc(F)c1)NC1CCCCC1 (stereo not given),73.6%
10,CCN(CCn1cccn1)C(=O)CC1C(=O)NCCN1CCc1ccccc1 (stereo not given),27.6%
11,CCCCNC(=O)C[C@H]1C[C@@]2(C(=O)OC)C(=C[C@H](C(C)(C)C)O[C@@H]2C)N(Cc2ccc3c(c2)OCO3)C1=O,26.7%
12,Cc1ccc2c(c1)c1c3n2CCN(CC(N)=O)C3CCC1 (stereo not given),38.7%
13,Cc1ccc(Cn2ncc3c(N4CCN(c5ccc(C)cc5)CC4)ncnc32)cc1,-19.9%
14,Cc1ccc(-n2ncc3c(N4CCN(c5ccccc5)CC4)ncnc32)c(C)c1,-35.1%
15,COc1ccc(NS(=O)(=O)c2cccc(C(=O)NNC(=O)CNC(=O)c3ccc(C)cc3)c2)cc1,3.44%
16,CCOC(=O)[C@]12CCC=C1N(Cc1ccc3c(c1)OCO3)C(=O)[C@H](CC(=O)NCC13CC4CC(CC(C4)C1)C3)C2,17.3% [at 16 µM]
17,COC(=O)[C@]12CCCCC=C1N(Cc1ccco1)C(=O)[C@H](CC(=O)NCCc1ccccc1OC)C2,99.6%
18,C[C@@H]1CN([C@H](C)CO)C(=O)c2cc(NC(=O)Nc3ccccc3)ccc2O[C@@H]1CN(C)S(=O)(=O)c1ccccc1,138%
19,CCOC(=O)[C@@H]1[C@H]2COc3cc(OC)ccc3[C@H]2N2C(=O)N(c3cccc(F)c3)C(=O)[C@@]12C,236%
20,C[C@H]1CN([C@@H](C)CO)C(=O)c2cccc(NC(=O)Nc3ccc(C(F)(F)F)cc3)c2O[C@H]1CN(C)S(=O)(=O)c1ccccc1,-14.4%
21,CCN(CC)S(=O)(=O)c1ccc(NC(=O)Nc2cccc(C(F)(F)F)c2)cc1,-121%
22,CCc1nnc(NC(=O)[C@@H](NC(=O)c2cccc(S(=O)(=O)N(CC)CC)c2)C(C)C)s1,52.6%
23,O=C(NCc1ccco1)c1ccc(Cn2c(=O)c3ccccc3n(Cc3cccc(F)c3)c2=O)cc1,15.9%
24,CCCCCn1c(C(C)NC(=O)CCC)nc2ccccc21 (stereo not given),-19.3%
25,COc1cc2c(c(OC)c1OC)[C@@]1(c3ccccc3)CCCC[C@H]1[C@@H]2NC(=O)C(F)(F)F,-28.2%
26,Cc1ccc(NS(=O)(=O)c2cc(C(=O)N(C)C3CCN(C)CC3)ccc2Cl)cc1Cl,81.1%
